Among all 640,000 compounds or so, about 9,300 (1.5%) were called active. Many of the other results were omitted from the sample, so actives are more common in it than they were. Unmarked numbers belong to inactive results. No stated cut-off is given here; in the data, active means inhibition above about 32%; inactive means the rest.
experiment: TEAD-YAP interaction inhibition, primary screen, TEAD-YAP interaction inhibitor project, luminescence, HEK-TIYL cells (AID 1259422); conditions: TEAD-Gal4/YAP UAS-luciferase luminescence, at 9.12 µM, stronger effect = higher value;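 further: 0% = median of test compound wells and 100% = reference inhibitor wells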

In order of falling inhibition:
1. CC(C)n1cnc2c(NC3CCN(Cc4ccccc4)CC3)nc(NC3CCN(Cc4ccccc4)CC3)nc21  23.1%
2. COc1ccc(CNCc2cc(-c3ccccc3)cn3nnnc23)cc1  16%
3. COc1cc(Nc2cc(-c3nocc3-c3cnn(C)c3)ccn2)ccc1N1CCOCC1  15%
4. Cc1ccc(NC(=O)C2CC3CCCN3C23C(=O)Nc2ccccc23)cc1 (configuration not stated)  11.1%
5. COc1ccc(C(=O)Nc2cc(C)nn2-c2nc3ccccc3[nH]2)cc1[N+](=O)[O-]  10.1%
6. NC(=O)c1ccc(C(=O)N2CCC3(CC2)NC(=O)c2ccccc2O3)c(F)c1  9.77%
7. CC1CN(c2nc3c(c(=O)[nH]2)CCN(c2cnccn2)C3)CC(C)O1 (configuration not stated)  9.31%
8. NS(=O)(=O)c1ccc(C(=O)OCc2cccc(Cl)c2Cl)cc1  8.02%
9. CC(=O)Nc1ccc(-c2nc(-c3ccccc3)c3cc(C)ccc3n2)cc1  7.4%
10. c1ccc(CN2CCC(Nc3nc(Nc4ccc(N5CCOCC5)cc4)c4ncn(C5CCCCC5)c4n3)CC2)cc1  7.35%
11. Cc1cc(C(=O)N/N=C/c2ccc(Br)c([N+](=O)[O-])c2)n[nH]1  6.76%
12. CCn1c(N=Nc2c(O)[nH]c3ccccc23)nc2c1c(=O)n(C)c(=O)n2C  6.12%
13. CCOC(=O)C1=C(c2ccccc2)N=c2s/c(=C\c3ccc4c(c3)OCO4)c(=O)n2C1c1ccc(OC)c(OC)c1 (configuration not stated)  6.04%
14. c1ccc(CN2CCC(Nc3nc(-c4ccccc4)nc4c3ncn4C3CCCCC3)CC2)cc1  6.01%
15. N#CCOc1ccc2c(=O)c(Oc3ccc4ccccc4c3)coc2c1  5.86%
16. COc1ccc2[nH]c(=O)c(CN(CCCO)Cc3nnnn3CC3CCCO3)cc2c1 (configuration not stated)  5.17%
17. CCS(=O)(=O)N1CCN(c2cccc(Cl)c2)CC1  4.72%
18. COCCN(C(=O)CN1C(=O)c2ccccc2C1=O)C1(C(=O)Nc2ccccc2)CCCC1  4.63%
19. O=C(Cc1cccc2ccccc12)Nc1ccccc1-c1nc2ccccc2s1  4.57%
20. Cc1cccc(-n2nc3c(c2NC(=O)c2ccc4c(c2)OCO4)CSC3)c1C  3.84%
21. CC(C)(C)NC(=O)c1cccc(S(=O)(=O)N2CCN(c3ccc(F)cc3)CC2)c1  3.68%
22. Cc1sc(NC(=O)c2ccc(S(=O)(=O)N(C)c3ccccc3)cc2)c(C#N)c1C  3.35%
23. CCOc1ccc(CN2CCN(Cc3cc(OC)ccc3O)CC2)cc1  3.2%
24. C=CCNc1ccc([N+](=O)[O-])cc1C#N  3.17%
25. Cc1cccc(N(CC(O)c2ccccc2)S(=O)(=O)c2ccc3c(c2)OCCO3)c1 (configuration not stated)  2.94%
26. Cn1c(/C(C#N)=C/c2ccccc2)nc2ccccc21  2.92%
27. O=C(CNc1cccc(Br)c1)Nc1ccccc1C(=O)Nc1ccccc1  2.84%
28. CCN1CCN(C(=O)c2ccc(OC)cc2OC)CC1  2.8%
29. Cn1nccc1Nc1cc(Nc2ccc(N3CCOCC3)cc2)ncn1  2.78%
30. COc1ccc(Cl)cc1NC(=S)NC(C)c1ccncc1 (configuration not stated)  2.52%
31. CC(C)n1cnc2c(NC3CC3)nc(-c3ccc(N4CCOCC4)nc3)nc21  1.84%
32. CCCNC(=O)Cn1c(=O)oc2cc(Cl)ccc21  1.41%
33. CCOc1ccc(-c2cc(C(=O)N/N=C\c3ccccc3O)[nH]n2)cc1OC  1.39%
34. Cc1ccc[n+](CC(=O)c2ccc(Cl)cc2)c1C  1.36%
35. COc1ccc(OCCSc2nnc3nc(C)cc(C)n23)cc1  0.54%
36. COC(=O)C1=C(C)NC2=C(C(=O)c3ccccc32)C1c1ccc(OC)cc1 (configuration not stated)  -0.11%
37. CCCc1cc(=O)[nH]c2nnc(SCC(=O)Nc3cc(OC)ccc3OC)n12  -0.38%
38. CC(C)(C)c1cc(C(=O)N/N=C/c2c(O)ccc3ccccc23)n[nH]1  -0.43%
39. N#CC(C#N)=C1SCC(=O)N1c1ccc(F)cc1  -0.92%
40. CC(C)N(C(=O)NCCC(=O)c1ccc(F)cc1)C(C)C  -1.1%
41. CCN1C(=O)N/C(=C/c2ccccc2OCc2ccc(C(=O)O)cc2)C1=O  -1.26%
42. O=C1c2cc(S(=O)(=O)N3CCCC3)ccc2-c2ccc(S(=O)(=O)N3CCCC3)cc21  -1.36%
43. Oc1ccc(/C=N/Nc2ccccc2Cl)c(O)c1O  -1.62%
44. CSc1nnc2c(n1)OC(c1ccc(N(C)C)cc1)Nc1ccc(Br)cc1-2 (configuration not stated)  -2.24%
45. CC(=O)Nc1sc(C)c(C)c1-c1nc2ccccc2s1  -2.29%
46. CCOc1cccc(-c2cc(C(=O)N/N=C/c3ccccc3O)[nH]n2)c1  -2.87%
47. CCCCN(CC)CCNC(=O)CCNC(=O)Cn1cnc2sc3c(c2c1=O)CCCC3  -4.71%
48. Cc1cc2c(cc1C)NC(CC(=O)Nc1cccc([N+](=O)[O-])c1)C(=O)N2 (configuration not stated)  -4.87%
49. O=C(NC(=O)c1cccc(F)c1)OC1CCS(=O)(=O)C1 (configuration not stated)  -5.15%
50. N#C/C(=C\c1ccc(-c2ccc(S(N)(=O)=O)cc2)o1)C(N)=O  -6.41%
51. O=C(NCCO)c1cccc(-c2cnn3c(N4CCCCC4CCO)ccnc23)c1 (configuration not stated)  -6.65%
52. CCOC(=O)C1=C(C)NC2=C(C(=O)c3ccccc32)C1c1cccc(F)c1 (configuration not stated)  -6.85%
53. CCOc1ccc(O)c(/C=N/NC(=O)CNc2ccc3ccccc3c2)c1  -7.17%
54. COc1ccc(C2/C(=C(\O)c3ccc(C)cc3)C(=O)C(=O)N2c2c(C)n(C)n(-c3ccccc3)c2=O)cc1 (configuration not stated)  -7.88%
55. O=C1c2cc(O)ccc2-c2ccc(O)cc21  -8.01%
56. Cc1ccc(-c2cnn3c(NCc4ccc5c(c4)OCO5)ccnc23)cc1  -8.18%
57. CCc1cc2c(=O)c(-c3ccc4c(c3)OCCCO4)coc2cc1OC(=O)N1CCOCC1  -8.61%
58. CC1CN(CCC(=O)N2CCCN(C3Cc4ccccc4C3)CC2)Cc2ccccc2O1 (configuration not stated)  -10.5%
59. NC(=O)c1ccc(N=Cc2cccc(O)c2O)cc1  -12.1%
60. CCCN1CC=C2C(C1)C(c1cccc(C(F)(F)F)c1)C(C#N)=C(N)C2(C#N)C#N (configuration not stated)  -14.9%
61. CCCOc1ccc(/C=N/NC(=O)OC)c(O)c1  -15.8%
62. O=C(NC1CCN(Cc2ccccc2)CC1)c1ccc(-c2ccccc2)s1  -22.3%
63. CC(C)(C)C(=O)Nc1ccc(-c2csc(N)n2)cc1  -22.9%
64. CCCn1c(=O)[nH]c2c(C(N)=O)nc(-c3cn(C)nc3C)nc21  -23%
65. Clc1cc2nc3[nH]c4ccccc4c3nc2cc1Cl  -25.4%
66. CN(C)CCNc1ccnc2c(-c3ccc(F)c(Cl)c3)cnn12  -31.8%
67. N#Cc1ccsc1NC(=O)COC(=O)CC12CC3CC(CC(C3)C1)C2  -33.5%
68. CCc1cc2c(=O)c(-c3ccc4c(c3)OCCCO4)coc2cc1OC  -34.2%
69. COc1ccc(CC(=O)c2ccc(OC)cc2)cc1  -37.9%
70. OC[C@@H]1CCCN1c1ccnc2c(-c3cccc4ccccc34)cnn12  -40.1%
71. COc1ccc(-c2cc(NC3CC3)nc(N)n2)cn1  -43.5%
72. C=CCN1C(=O)S/C(=C/c2ccccc2F)C1=O  -54.7%
73. CC(=O)Nc1nc(-c2ccc(C)c(C)c2)cs1  -61.1%
74. Cc1ccc(OCc2nc3ccccc3n2CC(=O)Nc2cc(C)on2)cc1  -69.6%

For Nc1ccc2c(c1)C(=O)C(=O)c1cc(N)ccc1-2, the inhibition was 99% (active).
For Cn1cc(-c2cc(Nc3ccc(N4CCOCC4)cn3)ncc2Cl)cn1, the inhibition was 38.9% (active).
With CC(C)n1cnc2c(NC3CCN(Cc4ccccc4)CC3)nc(Nc3ccc(N4CCOCC4)cc3)nc21 the inhibition was 55.8% (active).
For CC(C)n1cnc2c(NC3CCN(Cc4ccccc4)CC3)nc(-c3ccc(N4CCOCC4)nc3)nc21, the inhibition was 36.3% (active).
For c1ccc2nc(-c3nc4ccccc4s3)ccc2c1, the inhibition was 50.1% (active).
In the case of CCOc1ccc(/C=N/NC(=O)c2cc(C(C)(C)C)[nH]n2)c(O)c1, the inhibition is reported as 59.8% (active).
With CCOc1ccc(-c2cc(C(=O)N/N=C/c3c[nH]c4ccccc34)[nH]n2)cc1 the inhibition was 55.9% (active).
With Cc1ccc(/C=N\NC(=O)c2cc(C(C)(C)C)[nH]n2)cc1 the inhibition was 45.2% (active).
For OCCC1CCCCN1c1ccnc2c(-c3ccc(F)c(Cl)c3)cnn12 (configuration not stated), the inhibition was 41.4% (active).
With OC[C@@H]1CCCN1c1ccnc2c(-c3ccc4c(c3)OCO4)cnn12 the inhibition was 55.2% (active).
In the case of Oc1cccc(/C=N/Nc2ccc(Cl)nn2)c1O, the inhibition is reported as 79.2% (active).
With CC(=O)NCCCc1ccc(-c2csc(N)n2)cc1 the inhibition was 56.7% (active).
With CCOC(=O)C1=C(C)NC2=C(C(=O)c3ccccc32)C1c1cc(Br)c(OC)c(OC)c1 (configuration not stated) the inhibition was 57.2% (active).
With COc1ccc(-c2coc3cc(OCCN4CCOCC4)ccc3c2=O)cc1OC the inhibition was 33% (active).
With Cn1c(/C(C#N)=C\c2ccc(-c3ccc(S(N)(=O)=O)cc3)o2)nc2ccccc21 the inhibition was 36.2% (active).
With COc1ccc(C(=O)C[n+]2ccc(N)c(C)c2C)cc1 the inhibition was 33% (active).
For COc1ccc(-c2ccc(C(=O)NC3CC3)s2)cn1, the inhibition was 40.7% (active).
In the case of CC(=O)Nc1ccc2nc3c(cc2c1)[nH]c1ccccc13, the inhibition is reported as 32.4% (active).
